According to ChEMBL document CHEMBL2218924, “A broad activity screen in support of a chemogenomic map for kinase signalling research and drug discovery” (Biochem J, 2013):

Each compound was assayed against Tyrosine-protein kinase Blk (Homo sapiens) (UniProt P51451). Conditions: at 10 µM.
Chain of Tyrosine-protein kinase Blk (Homo sapiens) (P51451 2-505 limits assumed): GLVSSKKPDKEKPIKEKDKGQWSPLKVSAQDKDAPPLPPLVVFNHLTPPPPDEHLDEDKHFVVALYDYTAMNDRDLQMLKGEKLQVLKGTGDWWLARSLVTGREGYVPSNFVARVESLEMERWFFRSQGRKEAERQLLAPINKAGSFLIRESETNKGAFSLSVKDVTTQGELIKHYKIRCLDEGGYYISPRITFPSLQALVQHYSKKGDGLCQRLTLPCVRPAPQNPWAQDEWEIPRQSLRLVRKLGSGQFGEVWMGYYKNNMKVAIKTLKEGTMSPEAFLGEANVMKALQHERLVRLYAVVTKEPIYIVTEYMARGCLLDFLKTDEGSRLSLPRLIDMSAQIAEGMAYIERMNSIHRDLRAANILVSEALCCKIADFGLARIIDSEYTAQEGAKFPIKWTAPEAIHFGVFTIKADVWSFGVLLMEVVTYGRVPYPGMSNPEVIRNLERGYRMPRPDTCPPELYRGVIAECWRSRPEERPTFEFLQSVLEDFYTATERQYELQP

Row | Structure (SMILES) | residual activity [%]
1 | CCN(CC)CCCCN1c2ccccc2Oc2ccc(Cl)cc21 | 88
2 | O=[N+]([O-])c1ccc(-c2nc(-c3ccc(F)cc3)c(-c3ccncc3)[nH]2)cc1 | 98
3 | Cc1ccc(S(=O)(=O)/C=C/C#N)cc1 | 117
4 | COc1cc2ncnc(Nc3ccc(NC(=O)c4ccccc4)cc3)c2cc1OC | 2
5 | Cn1nc2c3c(cccc31)C(=O)c1ccccc1-2 | 91
6 | Cc1nc2cc3nc(-c4cccs4)cnc3cc2n1C | 48
7 | COc1cc2ncnc(N3CCN(C(=O)Nc4ccc(Oc5ccccc5)cc4)CC3)c2cc1OC | 72
8 | CC(C)n1cnc2/c(=N/c3cccc(Cl)c3)nc(NCCO)[nH]c21 | 15
9 | Cc1cc(Nc2nc(-c3ccccc3)nc3ccccc23)n[nH]1 | 1
10 | Cc1cncc2cccc(S(=O)(=O)N3CCCN(C(=O)CN)C[C@H]3C)c12 | 75
11 | Cc1cccc(-c2[nH]c(C(C)(C)C)nc2-c2ccc3c(c2)OCO3)n1 | 106
12 | N#Cc1cnc2cnc(NCc3cccnc3)cc2c1Nc1ccc(F)c(Cl)c1 | 3
13 | COc1ccc(S(=O)(=O)N(CCO)c2ccccc2CN(C)C/C=C/c2ccc(Cl)cc2)cc1 | 58
14 | c1ccc2c(-c3ccncc3)c[nH]c2c1 | 107
15 | c1ccc(-c2n[nH]cc2-c2ccnc3ccccc23)nc1 | 59
16 | O=C(Nc1cccc(Nc2nccc(Nc3cccc(C(F)(F)F)c3)n2)c1)C1CC1 | 57

Row | Structure (SMILES) | residual activity [%]
17 | O=C1Nc2cc(Br)ccc2/C1=C1/Nc2ccccc2/C1=N\O | 5
18 | COc1ccc(OC)c2c(=S)c3ccccc3[nH]c12 | 96
19 | O=C1NC(=O)c2c1c1c3ccccc3[nH]c1c1[nH]c3cc(Br)ccc3c21 | 85
20 | O=C(Nc1cccc(Nc2cc(Nc3cccc(C(F)(F)F)c3)ncn2)c1)C1CC1 | 69
21 | N#CCCc1ccc2c(c1)-c1[nH]c3ccc([N+](=O)[O-])cc3c1CC(=O)N2 | 11
22 | O=C1Nc2ccc(Br)cc2/C1=C\c1cc2c([nH]1)CCCC2 | 38
23 | Nc1nc(Nc2ccc(S(N)(=O)=O)cc2)nn1C(=S)Nc1c(F)cccc1F | 0
24 | Nc1cccc(-c2cc3c(Oc4cccc(O)c4)ncnc3[nH]2)c1 | 1
25 | Cc1cc2ncc(-c3ccccc3)nc2cc1C | 95
26 | CO[C@@H]1[C@H](N(C)C(=O)c2ccccc2)C[C@H]2O[C@]1(C)n1c3ccccc3c3c4c(c5c6ccccc6n2c5c31)C(=O)NC4 | 5
27 | COc1ccc(C(=O)Nc2sc3c(c2C(N)=O)CCCC3)cc1OC | 94
28 | CO[C@H]1[C@@H](OC)C[C@H](C)[C@@H](OC)C2=CC(=O)C=C(NC(=O)/C(C)=C/C=C/[C@H](OC)[C@@H](OC(N)=O)/C(C)=C/[C@@H]1C)C2=O | 78
29 | O=C1NC(=O)c2cc(Nc3ccc(F)cc3)c(Nc3ccc(F)cc3)cc21 | 38
30 | Oc1n[nH]c2nnc(-c3c(-c4ccccc4)nn4ccccc34)cc12 | 90
31 | O=Nc1c(-c2c(O)[nH]c3ccccc23)[nH]c2ccccc12 | 0
32 | c1ccc(-c2n[nH]c3c2oc2ccccc23)cc1 | 49
